From paper PMC12136788
Where a chain is given by its changes, count along the chain named. The full ranking holds about 24,000 sequences; the median of “enrichment r” is about 0.99, and the highest 2% start at about 3.7. The entries come from a sample that favours the highest values as a whole.

T1: UNK ZnF1-3 (human, UniProt Q9C0B0 31-174)
T1 sequence: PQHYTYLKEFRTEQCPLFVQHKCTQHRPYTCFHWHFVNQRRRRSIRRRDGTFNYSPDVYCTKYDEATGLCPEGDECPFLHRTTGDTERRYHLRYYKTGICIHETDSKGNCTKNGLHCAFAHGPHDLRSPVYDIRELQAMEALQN

B1: chr10:70525781:70525782:+_ENSG00000060339_ENST00000535016|hu_hu|motif|central (ssRNA)
RNA: GGGAGUUCUACAGUCCGACGAUCUGAAUGUUCUUUAUUAUCCUCUAAUCUGUAGUCCAAUAGGACACUCAAAGACAUGAUGCGGCAAUCAAACUUGCCACUUUUUGCAGCCCAAUUUGGAUGUACAAUGAUGGCCGGUUCAUCCAACAGAGGAUUGAGCAUCA
B2: chr20:57415074:57415075:+_ENSG00000087460_ENST00000313949|hu_hu|motif|central (ssRNA)
RNA: GGGAGUUCUACAGUCCGACGAUCUCUGCAGAGAGUGGCUCCGAAGCACAUUGGCUGCUGGAGCCGGGAAAGGUACACCCGGUGAGGUGAGAAGCUGGCCCGGAGGUCCCAGCCUCACCUCCUUGUGAGGAGAAAAAGGGAAGCCAACAGAGGAUUGAGCAUCA
B3: chr17:23874276:23874277:-_ENSMUSG00000023909_ENSMUST00000024702|mus_mus|motif|central (ssRNA)
RNA: GGGAGUUCUACAGUCCGACGAUCAGAGACUCUCACAGGUUAAACAGGGUAAAUUGGGAAAAAAAAAAAUGGUUUCCUUCGGAUGACAGCAAAACAAUGCCCAGGAGGGAAGAUGGCAAGGAAAGUGGAAGCUGGGGUUUGAAGCAACAGAGGAUUGAGCAUCA
B4: chr17:23874276:23874277:-_ENSMUSG00000023909_ENSMUST00000024702|mus_mus|FALSE|FALSE (ssRNA)
RNA: B3 RNA with G80U, G81A
B5: chrX:7396663:7396664:+_ENSMUSG00000031153_ENSMUST00000132456|mus_mus|motif|central (ssRNA)
RNA: GGGAGUUCUACAGUCCGACGAUCGCAAGGGCAUACAUGGAUGGAUCAGUGGGCAGAGGGACAGAUGGCAGACUGAUGGGCGGACCUGGGAAGUUGAUUGGAGGGUAAAAGAGGUGAACACAAAAGGGCGGUAGAUGACUGGAACAACAGAGGAUUGAGCAUCA
B6: chr1:220276048:220276049:+_ENSG00000067704_ENST00000302637|hu_hu|hu_hu_hu_mus_True|1_108 (ssRNA)
RNA: GGGAGUUCUACAGUCCGACGAUCGCAAACAGCUUCAUUGGCGGGAAUUGUCCAAGGCUGGGUGGUCCAAACUAAAACGCUAACAGGGGAUGAGGCAUCUGUAAGAGACUCCAACUUCGGAGGAGGUCUCAGGAGGGGAAAUUUCAACAGAGGAUUGAGCAUCA
B7: chr18:38611996:38611997:+_ENSMUSG00000024425_ENSMUST00000025293|mus_mus|FALSE|FALSE (ssRNA)
RNA: GGGAGUUCUACAGUCCGACGAUCAAGACCAAAUCCUGAGAUGGCCCCAUACCUUCCCGCAGCUGAGGUGGUCAGGCAAAAAGACAAGAAAAACCCAAUCCAGUUGAAGAGGAAUGCCAUGAAAAAAGUUAACAUAAAAAUCCCCAACAGAGGAUUGAGCAUCA
B8: chr17:23874276:23874277:-_ENSMUSG00000023909_ENSMUST00000024702|mus_hu|FALSE|FALSE (ssRNA)
RNA: GGGAGUUCUACAGUCCGACGAUCUCUAACCCCACAGGUCACAGAGGGUAAAGAGGUCCCAAGAGGGAAAGGUUUCCUUCCAGCUGACACAGUAAAAUAGGAGCUUGGAGGGAAAAGGCAGGGAAGGAAGUUGGAGCGCCACGGCAACAGAGGAUUGAGCAUCA
B9: chr7:112757510:112757511:-_ENSG00000214194_ENST00000397764|hu_mus|FALSE|FALSE (ssRNA)
RNA: GGGAGUUCUACAGUCCGACGAUCCUUUCUUGCGUAUAUCCCCAAGCAAGCACAGAUGCCGGUAAUGCUGAGAACCACACCUAAUAAGAGUGCAAUCGCGUCUCCAGCUUCCACUGCUUCAACAACAGGCAGGAUCAAAAGCAGCAACAGAGGAUUGAGCAUCA
B10: chr9:49312907:49312908:-_ENSMUSG00000039542_ENSMUST00000166811|mus_hu|motif|central (ssRNA)
RNA: GGGAGUUCUACAGUCCGACGAUCAGCUGCAAUUUGGCAUUCGUCCUAUAAAAUAAGAGUCUACGUGGGAAUUGAAUUCAGCGGGAAAGGGUGACACACUUUGCAUACUGAACAAAUACAAAGUGAACAGAAAUUAUAACUUAUCAACAGAGGAUUGAGCAUCA
B11: chr6:168291551:168291552:+_ENSG00000130396_ENST00000400822|hu_hu|motif|central (ssRNA)
RNA: GGGAGUUCUACAGUCCGACGAUCGUGUUUCUUGGUUUUCUUUGGGAUGUGGUCUGGUGGCCUCCUCUUCAACUGAAAGACGGAAAUCCCUUUGUCACUUGGCCAUUCCCUGAAGAUUUGUAAAGGACACUCAUCAUCAUCAAGCAACAGAGGAUUGAGCAUCA
B12: 19737984_19738104_982_3pUTR_ENSG00000105849_ENST00000222567|human|control|control (ssRNA)
RNA: GGGAGUUCUACAGUCCGACGAUCGGUGGGGUAAAUUCGGCCUCUUCACUGUGUUUUCUUUUCUUUUUUUUCUUUUUAUGGUCACUUUGGUAACCACUGGAGUCACUGCCUUGGAAAACAGGGUCCUGGUCCUGAACUUCCUGGCAACAGAGGAUUGAGCAUCA
B13: chr1:220276048:220276049:+_ENSG00000067704_ENST00000302637|hu_hu|hu_hu_hu_mus_True|18_78 (ssRNA)
RNA: GGGAGUUCUACAGUCCGACGAUCGCAAAUUGCCUGGUUGGCGGGAAUUGUCCAAGGUUGUGUGGUCCAAACUAAAACGCUAACAGGGGAUGAGGCAUCUGUAAGAGACUCCAACUUUGGAGAAGGCCUCAGGAGGGGGAAUCUCAACAGAGGAUUGAGCAUCA
B14: chr14:102368134:102368135:+_ENSG00000078304_ENST00000445439|hu_hu|hu_hu_hu_mus_True|48_68 (ssRNA)
RNA: GGGAGUUCUACAGUCCGACGAUCAAGAGGCUCCAUGAUCUUCACAAACUCUGAUGGUUCAAUUACAUCUAAAAUCUCUUCUAAUUCGUUUAAGAACAUUACUUCUUUUGGACUGUGAGUCUUUGGCCAGUAUUUGAGAAGUGCCAACAGAGGAUUGAGCAUCA
B15: chr19:58207738:58207739:+_ENSMUSG00000054843_ENSMUST00000077282|mus_mus|motif|central (ssRNA)
RNA: GGGAGUUCUACAGUCCGACGAUCUAAUUGGCCACAGAGUUAACAGUAGUGUGUGACAUUGCAUUAAUUCCAUAAUUAUCGGAAAUUCAAAAAUUUUAAAGUUUUAAGAACCUGGGGGAUUCACAGUGGAUGAGGCCUGACAGCCAACAGAGGAUUGAGCAUCA
B16: chr5:143664956:143664957:-_ENSMUSG00000029580_ENSMUST00000100497|mus_mus|FALSE|FALSE (ssRNA)
RNA: GGGAGUUCUACAGUCCGACGAUCAUACAUCAAGUUGGGGGGACAAAAAAAAGGGAGGCCUCAGACCUGGGCCAUUCAGAAAUUAAAAACAAAAAUGAAGUAUUAAGGCGGAAGAUUUAAAAAAAUUUUUGCAGUACAUAAUUUCAACAGAGGAUUGAGCAUCA
B17: chr5:143664956:143664957:-_ENSMUSG00000029580_ENSMUST00000100497|mus_hu|FALSE|FALSE (ssRNA)
RNA: GGGAGUUCUACAGUCCGACGAUCUCUCAAGUUGGGGGACAAAAAAGGGGGAAGGGGGGGCACGAAGGCUCAUCAUUCAAAAUAAAACAAAAUAAAAAAGUAUUAAGGCGAAGAUUAAAAAAAUUUUGCAUUACAUAAUUUACACAACAGAGGAUUGAGCAUCA
B18: chr16:75327710:75327711:-_ENSG00000153774_ENST00000283882|hu_hu|FALSE|FALSE (ssRNA)
RNA: GGGAGUUCUACAGUCCGACGAUCAUUUAAGGACAAAUUUUUAAAAGUAAAGUGAAUGAAACCAUUUGUGAUUAAGAUACAUAGACAGAACUUCAAUGUAGAAAAAAAAAAGACCUUGCUGGGAAACAGAUGAUGAGAAACACUCAACAGAGGAUUGAGCAUCA
B19: chr10:35314101:35314102:-_ENSG00000108094_ENST00000537177|hu_hu|FALSE|FALSE (ssRNA)
RNA: GGGAGUUCUACAGUCCGACGAUCUUCACCUGUACACAGAUAAUGUAACCAUGUAAGUUUCCUUCCACUGAAAUGUUGGCUAUAAAAUAAUUCAAACAUCUGUACACUUUUUUCUAAUUCCUGGGGAAUUGCAAACGUAGAUGACAACAGAGGAUUGAGCAUCA
B20: chr6:114281168:114281169:-_ENSG00000196591_ENST00000368632|hu_hu|hu_hu_hu_mus_True|8_98 (ssRNA)
RNA: GGGAGUUCUACAGUCCGACGAUCUUCCAUUUUUCGGUAUAAGCCAUAAUUUAGCAGCAAGUUAUGAGUCAUCCGGAUUCUAUGAGGCUUCAUGGGAUGACCCUGGCCAUAAUAAUAAUUGCCAAUAUCACAGAUUCAGUAGUACAACAGAGGAUUGAGCAUCA
B21: chr14:102368134:102368135:+_ENSG00000078304_ENST00000445439|hu_hu|hu_hu_hu_mus_True|68_88 (ssRNA)
RNA: B14 RNA with C48U, G87A
B22: chr4:144460044:144460045:+_ENSG00000153147_ENST00000283131|hu_mus|hu_hu_hu_mus_False|98_98 (ssRNA)
RNA: GGGAGUUCUACAGUCCGACGAUCACGGUCCAUAGCCUGAAGAUCUACUUGCGGAUUCCAAUCUGAGUCAUAUAAAAUGACUACAUCAGCAGUUGCAAGAUUGAUGCCCAGACCACCAGCACGUGUGCUUAGCAUAAAUACAAACAACAGAGGAUUGAGCAUCA

The binders below were run against T1, UNK ZnF1-3 (assay: nsRBNS (natural sequence RNA bind-n-seq); RBNS binding buffer (assumed for nsRBNS): 25 mM Tris pH 7.5, 150 mM KCl, 3 mM MgCl2, 0.01% Triton X-100, 500 ug/ml BSA, 20 U/ml SUPERase-In, 4 C; UNK is unkempt and MSI1 is Musashi-1; names of the RNAs are library labels; protein concentration not given here; high values mean tight binding).
For B1, the binding signal was 0.442 enrichment R.
B2 was tested, and the binding signal was 0.876 enrichment R.
B3 was tested, and the binding signal was 4.06 enrichment R.
Work on B4 yielded a binding signal of 4.07 enrichment R.
In the case of B5, the binding signal is reported as 2.58 enrichment R.
B6 showed a binding signal of 1.61 enrichment R.
B7 gave a binding signal of 2.06 enrichment R.
B8 gave a binding signal of 1.43 enrichment R.
Work on B9 yielded a binding signal of 1.38 enrichment R.
Work on B10 yielded a binding signal of 3.41 enrichment R.
B11 showed a binding signal of 0.53 enrichment R.
B12 showed a binding signal of 0.463 enrichment R.
For B13, the binding signal was 2.05 enrichment R.
In the case of B14, the binding signal is reported as 0.708 enrichment R.
In the case of B15, the binding signal is reported as 4.11 enrichment R.
In the case of B16, the binding signal is reported as 6.75 enrichment R.
For B17, the binding signal was 8.16 enrichment R.
In the case of B18, the binding signal is reported as 1.71 enrichment R.
For B19, the binding signal was 1.11 enrichment R.
B20 gave a binding signal of 0.99 enrichment R.
For B21, the binding signal was 0.758 enrichment R.
Work on B22 yielded a binding signal of 1.14 enrichment R.
